In the library only some 27% were active in any assay of this set; here they are far more common.
CYP2C9 inh: human CYP2C9 inhibition. P11712. CYP2C9 Supersomes, luciferin-H conversion, luminescence. inhibition, % at 5 µM. 96,000 tested, 20% active. AID 777;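 active = blocking of liver enzyme CYP2C9 beyond about 50% at 5 µM, limit read from the data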
sEH inhibitor: inhibitors of human soluble epoxide hydrolase; P34913; recombinant human sEH enzymatic activity assay; inhibition, % at 2 µM; 91,000 tested, 0.34% active; AID 707; in the data active = inhibition above about 80%
CYP2C9 act: CYP2C9 (human) activation | P11712 | AID 1024 | activation factor at 5 µM | 96,000 tested, 1.4% active | recombinant CYP2C9, luciferin-H conversion, luminescence; stronger effect = higher value; factor 1 = untreated enzyme, 0 = blocked;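 active = activation factor of 2 or more for CYP2C9 at a 5 µM dose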
CYP2C19 activ: activators of human cytochrome P450 2C19 | P33261 | recombinant CYP2C19, luciferin-H EGE luminescence; stronger effect = higher value; 0 = fully inhibited enzyme, 1 = untreated enzyme | activation factor at 5 µM | 96,000 tested, under 10 active;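 active = activation factor of at least 2 at 5 µM in the primary screen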
Target sequence (P33261 whole entry, looked up): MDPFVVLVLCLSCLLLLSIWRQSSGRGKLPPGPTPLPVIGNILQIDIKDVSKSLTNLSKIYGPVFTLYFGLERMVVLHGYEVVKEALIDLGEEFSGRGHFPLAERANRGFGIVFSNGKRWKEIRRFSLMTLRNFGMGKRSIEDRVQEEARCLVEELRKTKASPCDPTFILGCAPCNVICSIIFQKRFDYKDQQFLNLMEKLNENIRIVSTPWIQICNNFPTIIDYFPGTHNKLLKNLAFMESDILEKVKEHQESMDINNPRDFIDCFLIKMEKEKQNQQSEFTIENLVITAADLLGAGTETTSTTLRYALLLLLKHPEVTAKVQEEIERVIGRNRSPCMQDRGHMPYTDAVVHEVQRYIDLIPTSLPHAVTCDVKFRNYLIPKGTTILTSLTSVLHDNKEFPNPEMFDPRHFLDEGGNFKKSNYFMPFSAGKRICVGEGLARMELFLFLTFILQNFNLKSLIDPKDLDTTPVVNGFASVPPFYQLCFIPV
CYP2C19 inhib: human CYP2C19 inhibition; P33261; CYP2C19 Supersomes, luciferin-H EGE luminescence, 30 min; inhibition, % at 5 µM; 96,000 tested, 21% active;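 active = CYP2C19 inhibition above a set limit at 5 µM in the primary screen, cut at about 50% in these data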
sEH act: activators of human soluble epoxide hydrolase. P34913. purified human sEH enzymatic activity, activator screen. activation, % at 2 µM. 91,000 tested, 0.04% active; in the data active = activation above about 37%
Of the large screens only hits and unclear results are named; the others gave an inactive call.

CC(C)c1cc(C(=O)Nc2cc(Cl)ccc2O)no1	CYP2C9 inh 50
Cc1ccc(-c2n[nH]c(=S)n2C)cc1	none
COc1cccc(NC(=O)CCCn2c(=S)[nH]c3ccccc3c2=O)c1	CYP2C9 inh 78.0, CYP2C19 inhib 63.3
COC(=O)C1=C(N)Oc2cc(C)n(Cc3cccnc3)c(=O)c2C1c1cccc(OC)c1OC (stereo unspecified)	CYP2C9 inh 50
O=C(Nc1cccc(F)c1)C1CCN(c2nnnn2-c2ccccc2)CC1	CYP2C9 inh 50.6
COc1cc(C(=O)Nc2ccc(OCC(=O)O)cc2)cc(OC)c1OC	none (no result: sEH inhibitor, sEH act)
CCCCNS(=O)(=O)c1ccc2nc(SCC(=O)Nc3sccc3C#N)[nH]c2c1	CYP2C9 inh 97, CYP2C19 inhib 69
CCOC(=O)C1CCN(Cc2ccccc2C)CC1	CYP2C19 inhib 77
Cc1ncc(CCl)c2c1OC(C)(C)OC2	none (no result: CYP2C9 inh, CYP2C9 act, CYP2C19 activ, CYP2C19 inhib)
NC(=O)C1CCN(c2nc(C3CC3)nc3c2nnn3Cc2ccccc2Cl)CC1	none (no result: sEH inhibitor, sEH act)
Cc1ccc(C)c(NC(=O)Cn2nc(C)c3ccccc3c2=O)c1	none (no result: sEH inhibitor, sEH act)
CCCCCNC(=O)CN(c1ccc2c(c1)OCO2)S(C)(=O)=O	none
COCC(=O)Nc1ccccc1C#N	none
c1csc(C(c2nnnn2C2CCCCC2)N2CCN(c3nc4ccccc4s3)CC2)c1 (stereo unspecified)	none (no result: CYP2C9 inh, CYP2C9 act, CYP2C19 activ, CYP2C19 inhib)
Cc1cc(C)c(S(=O)(=O)N2CCN=C2c2ccccc2)cc1C	CYP2C19 inhib 60
CCOc1ccc(N(CC(=O)NC2CCCC2)S(=O)(=O)c2c(C)noc2C)cc1	none
Cc1ccc(N2C(=O)CC2(C#N)c2ccc(OCc3ccccc3)cc2)cc1 (stereo unspecified)	CYP2C9 inh 62
CC1(C)Cc2ccccc2C(N)=C1C#N	CYP2C9 inh 78, CYP2C19 inhib 94
Cc1ccccc1NC(=O)Cc1nc(CSc2nnc(-c3ccc4c(c3)OCO4)o2)cs1	CYP2C19 inhib 63
COc1cccc(/C=N\NC(=O)C2C(=O)NCC2c2ccccc2)c1O (stereo unspecified)	none
Cc1sc2nc(CN(CCc3ccccc3)C(=O)c3ccco3)[nH]c(=O)c2c1C	none (no result: sEH inhibitor, sEH act)
CN(C)S(=O)(=O)c1cccc(-c2nnc(-c3ccccc3)o2)c1	CYP2C9 inh 92
CCOC(=O)c1c(C)[nH]c(C(=O)CN2C(=O)NC(C)(c3ccc(C)cc3)C2=O)c1C (stereo unspecified)	CYP2C9 inh 75, CYP2C19 inhib 83 (no result: sEH inhibitor, sEH act)
O=C1CCCN1CCCNCC(=O)N1c2ccccc2Sc2ccccc21	none
O=C(NCc1ccco1)c1ccc(COCC(F)(F)C(F)F)cc1	none
Nc1nc(SCC(=O)N2N=C3/C(=C/c4ccco4)CCCC3C2c2ccco2)n[nH]1 (stereo unspecified)	CYP2C19 inhib 51
COc1ccc2c(c1)c1ncn(CCN3CCCC3)c(=O)c1n2C	none
CCc1ccc(C(=O)CCC2CCCCC2=O)cc1 (stereo unspecified)	none
CC(=O)Nc1cccc(-c2nc3ccc(NC(C)=O)cc3[nH]2)c1	none
O=C(Nc1ccc2c(c1)OCCO2)C1CCN(C(=O)c2ccc(Br)cc2)CC1	CYP2C9 inh 85.0
COc1ccc(C2C3=C(CC(C)(C)CC3=O)Nc3c2c(=O)[nH]c2nc(C)nn32)cc1 (stereo unspecified)	none
Cc1cc(Oc2ccccc2)nc2ccc(O)cc12	CYP2C19 inhib 80 (no result: sEH inhibitor, sEH act)
C/C=C/c1ccc(OCCCCn2cncn2)c(OC)c1	CYP2C19 inhib 75
COCCCn1c2nc3ccccc3nc2c2c(=O)n(Cc3ccc(Cl)cc3)cnc21	CYP2C19 inhib 96
Cc1nc(-c2cccnc2)sc1C(N)=O	none
Cc1ncsc1C(=O)N1N=C2/C(=C/c3ccc(N4CCOCC4)cc3)CCCC2C1c1ccc(N2CCOCC2)cc1 (stereo unspecified)	none
COc1ccc(-n2ncc(N(C)n3cccc3)c(Cl)c2=O)cc1	none
Cc1cccc(C(=O)NNC(=O)c2ccc(Cl)cc2)c1O	CYP2C9 act 2.9, CYP2C19 inhib 50.3
CCOC(=O)CC(Nc1nc(N2CCOCC2)nc(N2CCOCC2)n1)c1ccccc1Cl (stereo unspecified)	CYP2C9 inh 53.1, CYP2C19 inhib 67.5
CC(C)(NC(=O)N1CCCC1)c1cccc(C(C)(C)NC(=O)N2CCCC2)c1	none
